# Data as given in PubChem BioAssay (NCATS).
# Results filed as inconclusive are left out. Activity calls are given as the source filed them. Unless noted, calls follow the shape of the dose curve; as a rule, active = well fitted curve in the direction sought with a large enough effect; inconclusive = small, poorly fitted or top-dose-only effect, or another doubt; inactive = no such curve, though single readings can be large; an effect the other way counts as inactive or inconclusive.
# Experiments:
# [1] = target: Glutathione peroxidase 1 (Homo sapiens) (UniProt P07203); experiment: Primary qHTS Assay for Inhibitors of Recombinant Selenoprotein Glutathione Peroxidase 1 (GPX1) (AID 1845191); also: nearly all actives have a fitted effect of over 65% in size; as to activity, negative = inhibition: % is scaled to controls: 0 for no effect and ±100 for the full control effect
# In short: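 GR-coupled readout: NADPH consumption tracked by fluorescence, ex 340/em 450 nm, at t=0 and after 15 min at RT. Final mix 10 nM GPX1, 1 mM GSH, 0.5 mM CHP, 0.5 mM NADPH, 100 nM GR, 0.01% BSA, following 30 min enzyme–compound preincubation.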
# [2] = target: Phospholipid hydroperoxide glutathione peroxidase GPX4 (Homo sapiens) (UniProt P36969); experiment: Primary qHTS Assay for Inhibitors of Recombinant Selenoprotein Glutathione Peroxidase 4 (GPX4) (AID 1845192); also: nearly all actives have a fitted effect of over 65% in size; also: potency is read from the fitted curve at half-maximal effect
# In short: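 Steps: GPX4 plus compound, 30 min RT; add GR/GSH/NADPH master mix; start with cumene hydroperoxide; read 340/450 nm fluorescence at 0 and 15 min. Finals were 200 nM GPX4, 1 mM GSH, 0.5 mM CHP, 0.5 mM NADPH, 100 nM GR.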
# [3] = qHTS drug screen for cell cycle checkpoint inhibitors in PARPi-resistant BRCA-mutant ovarian cancer cell lines. (AID 1963452; calls by dose curve; also: potency is read from the fitted curve at half-maximal effect); conditions: PEO1/OlaR viability, CellTiter-Glo luminescence, 96 h; for Z-AUC: stronger effect = lower value
# In short: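 PEO1, PEO4 and PEO1/OlaR ovarian cancer cells, 600 per well, exposed 96 h at 37C to a dilution series. Viability read by CellTiter-Glo luminescence, normalized to DMSO and empty wells; activity summarized as Z-AUC.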
# [4] = qHTS profiling for inhibitors of Plasmodium falciparum proliferation (AID 504749);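 also: 0% = DMSO vehicle and full inhibition = artemisinin control; nearly all actives have a fitted effect of over 60% in size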; conditions: P. falciparum in erythrocytes, SYBR Green DNA, 72 h, at 28.7 µM (top of the series)
# In short: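 SYBR Green fluorescence (ex 485 nm, em 535 nm) reports parasite DNA after 72 h compound exposure of infected red cells at 0.3% parasitemia, 2.5% hematocrit; signal normalized to 0.29 uM artemisinin and vehicle wells.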
# [5] = qHTS assay for small molecule agonists of retinoid X receptor alpha signaling (AID 588544); conditions: HEK293T RXRa-UAS-bla, beta-lactamase reporter, 18 h; 530 nm emission
# [6] = target: Thyroid hormone receptor beta (Homo sapiens) (UniProt P10828); experiment: qHTS assay for small molecule agonists of thyroid hormone receptor beta signaling (AID 588545; calls by dose curve;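 also: 0% = DMSO only and 100% = 10 nM T3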)
# In short: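 TR-UAS-bla GripTite HEK 293 cells (2500/well, medium with 2% charcoal/dextran FBS) were treated in agonist mode for 18 h at 37 C, titrated. Beta-lactamase was read by CCF4 ratio after 2 h; normalized to 10 nM T3 (100%) and DMSO, Hill-fitted for EC50 and efficacy.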
# [7] = qHTS assay for small molecule antagonists of retinoid X receptor alpha signaling (AID 588546; active = well fitted inhibition curve with a large enough effect in the signal ratio, with a control signal flat, not every such curve was filed as active; the % refers to the signal ratio;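 also: cells stimulated with 9-cis-retinoic acid as agonist; % is scaled to controls: 0 for no effect and ±100 for the full control effect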); conditions: HEK293T RXRa-UAS-bla, beta-lactamase ratio, antagonist mode; measured here: W530 green channel, cytotoxicity proxy
# In short: (§1)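 Beta-lactamase reporter inhibition, read as CCF4 fluorescence ratio (ex 405, em 460/530 nm) after 2 h at RT. HEK293T UAS-bla cells, 2500/well, were stimulated with 9-cis-RA at 500 or 100 nM final alongside test compound for 18 h at 37 C.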
# [8] = target: Retinoic acid receptor RXR-alpha (Homo sapiens) (UniProt P19793); experiment: as above; conditions: HEK293T RXRa-UAS-bla, beta-lactamase ratio, antagonist mode
# In short: as §1
# [9] = qHTS assay for environmental chemicals that activate the Aryl hydrocarbon Receptor (AhR) signaling pathway (AID 651777); conditions: 1A2-DRE human hepatoma cells, luciferase, 24 h; activation: stronger effect = higher value; also: % of control where 0% means no effect; nearly all actives have a fitted effect of over 15% in size
# In short: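 Luminescence read-out: One-Glo added for 30 min at RT after 24 hr compound treatment (37 C, 5% CO2) of human hepatoma cells expressing a DRE/CYP1A2 promoter–luciferase reporter; increased signal indicates AhR activation.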
# [10] = target: Peroxisome proliferator-activated receptor alpha (Homo sapiens) (UniProt Q07869); experiment: qHTS assay for small molecule agonists of the peroxisome proliferator-activated receptor alpha (PPARalpha) signaling pathway (AID 651778); conditions: PathHunter PPARalpha complementation, chemiluminescence, 6 h; max response: stronger effect = higher value; also: % of control where 0% means no effect
# In short: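 Enzyme-fragment complementation assay in which ligand-bound PPARalpha translocates and forms an active enzyme that generates chemiluminescence. Cells were plated overnight, exposed to compound for 6 hr at 37 C, and then given detection reagent for 60 min at room temperature.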
# [11] = qHTS assay for small molecule agonists of the antioxidant response element (ARE) signaling pathway measured by Nrf2-dependant transcriptional activity (AID 720636; active = well fitted curve in the direction sought with a large enough effect in the repeat runs; an effect the other way counts as inactive or inconclusive;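 also: HepG2 cells with an ARE-driven luciferase reporter; % of control where 0% means no effect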)
# In short: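 HepG2 ARE-luc reporter line, 1% dialyzed FBS; 6 hr attachment at 37 C, compound pinned in, 16 hr at 37 C/5% CO2; ONE-Glo, 30 min RT, luminescence read.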
# [12] = qHTS assay for small molecule agonists of the antioxidant response element (ARE) signaling pathway measured by Nrf2-dependant transcriptional activity - cell viability counter screen (AID 720653; active = well fitted curve in the direction sought with a large enough effect in the repeat runs; an effect the other way counts as inactive or inconclusive; also: % is scaled to controls: 0 for no effect and ±100 for the full control effect); conditions: ARE-bla HepG2 viability, CellTiter-Glo ATP luminescence, 16 h; max response: stronger effect = lower value
# In short: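 ARE-bla HepG2 cells treated with compounds for 16 h at 37C; this counter screen measures viability as intracellular ATP by CellTiter-Glo luminescence after 30 min at room temperature.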
# [13] = qHTS assay for cell viability of HEK293 cells (AID 743288); conditions: ATP luminescence (CellTiter-Glo), 18 h; max response: stronger effect = lower value; also: % is scaled to controls: 0 for no effect and ±100 for the full control effect; nearly all actives have a fitted effect of over 50% in size
# In short: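 Readout is luciferase-coupled ATP content (CellTiter-Glo luminescence, 30 min room temperature) as a measure of metabolically competent cells. Parental HEK293 cells were plated 5 h or more before compound addition, then treated 18 h at 37 C.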
# [14] = qHTS assay for cell viability of the p53RE-bla HCT-116 cell line (AID 743292); also: % is scaled to controls: 0 for no effect and ±100 for the full control effect; nearly all actives have a fitted effect of over 55% in size
# In short: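 Luminescent ATP quantitation (CellTiter-Glo) served as the viability read-out; reagent was added after 16 h compound exposure at 37 C and read after 30 min at room temperature. Cells: p53RE-bla HCT-116, 4,000 per well.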
# [15] = target: Nuclear receptor subfamily 1 group I member 2 (Rattus norvegicus) (UniProt Q9R1A7); experiment: qHTS assay for small molecule activators of the rat pregnane X receptor (rPXR) signaling pathway (AID 651751; call rule not given here; also: 0% is about no effect); conditions: rPXR reporter cells, luciferase (One-Glo), 24 h
# [16] = measured here: PEO1 parental Z-AUC
# Glutathione peroxidase 1 (Homo sapiens), sequence (P07203 whole entry, looked up): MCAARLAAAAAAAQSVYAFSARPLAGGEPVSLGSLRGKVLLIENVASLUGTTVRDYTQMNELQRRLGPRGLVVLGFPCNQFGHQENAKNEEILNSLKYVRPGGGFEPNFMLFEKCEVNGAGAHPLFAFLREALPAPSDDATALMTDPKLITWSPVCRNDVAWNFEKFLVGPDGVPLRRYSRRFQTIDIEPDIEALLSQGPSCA
# Phospholipid hydroperoxide glutathione peroxidase GPX4 (Homo sapiens), sequence (P36969 whole entry, looked up): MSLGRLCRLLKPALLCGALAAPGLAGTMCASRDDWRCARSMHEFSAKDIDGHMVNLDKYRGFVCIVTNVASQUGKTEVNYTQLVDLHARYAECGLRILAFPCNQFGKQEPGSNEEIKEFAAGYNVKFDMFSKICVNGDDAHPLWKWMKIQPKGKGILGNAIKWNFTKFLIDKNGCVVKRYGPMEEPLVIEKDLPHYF
# Nuclear receptor subfamily 1 group I member 2 (Rattus norvegicus), sequence (Q9R1A7 whole entry, looked up): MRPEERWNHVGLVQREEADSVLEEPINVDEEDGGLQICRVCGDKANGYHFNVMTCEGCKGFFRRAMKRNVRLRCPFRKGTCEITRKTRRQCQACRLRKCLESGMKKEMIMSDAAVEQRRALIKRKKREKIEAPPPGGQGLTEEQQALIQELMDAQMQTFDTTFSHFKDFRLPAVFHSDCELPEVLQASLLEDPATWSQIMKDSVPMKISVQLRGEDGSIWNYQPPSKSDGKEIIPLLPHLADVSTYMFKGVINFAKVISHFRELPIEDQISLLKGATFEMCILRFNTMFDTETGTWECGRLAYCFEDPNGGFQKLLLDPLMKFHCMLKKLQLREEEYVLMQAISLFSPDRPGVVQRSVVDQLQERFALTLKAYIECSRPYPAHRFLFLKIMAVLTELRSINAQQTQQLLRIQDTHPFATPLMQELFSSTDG
# Thyroid hormone receptor beta (Homo sapiens), sequence (P10828 whole entry, looked up): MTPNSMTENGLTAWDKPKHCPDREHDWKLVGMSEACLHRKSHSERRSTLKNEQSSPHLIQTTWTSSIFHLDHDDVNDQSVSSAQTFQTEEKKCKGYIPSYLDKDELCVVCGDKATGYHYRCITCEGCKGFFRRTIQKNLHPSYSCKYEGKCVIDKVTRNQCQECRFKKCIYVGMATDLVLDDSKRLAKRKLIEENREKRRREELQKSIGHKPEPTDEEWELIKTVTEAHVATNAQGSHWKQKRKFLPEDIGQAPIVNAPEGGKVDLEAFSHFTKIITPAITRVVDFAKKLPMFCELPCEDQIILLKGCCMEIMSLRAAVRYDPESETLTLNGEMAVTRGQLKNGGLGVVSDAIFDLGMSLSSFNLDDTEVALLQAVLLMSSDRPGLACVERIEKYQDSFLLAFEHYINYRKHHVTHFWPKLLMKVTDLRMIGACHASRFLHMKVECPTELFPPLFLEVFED
# Retinoic acid receptor RXR-alpha (Homo sapiens), sequence (P19793 whole entry, looked up): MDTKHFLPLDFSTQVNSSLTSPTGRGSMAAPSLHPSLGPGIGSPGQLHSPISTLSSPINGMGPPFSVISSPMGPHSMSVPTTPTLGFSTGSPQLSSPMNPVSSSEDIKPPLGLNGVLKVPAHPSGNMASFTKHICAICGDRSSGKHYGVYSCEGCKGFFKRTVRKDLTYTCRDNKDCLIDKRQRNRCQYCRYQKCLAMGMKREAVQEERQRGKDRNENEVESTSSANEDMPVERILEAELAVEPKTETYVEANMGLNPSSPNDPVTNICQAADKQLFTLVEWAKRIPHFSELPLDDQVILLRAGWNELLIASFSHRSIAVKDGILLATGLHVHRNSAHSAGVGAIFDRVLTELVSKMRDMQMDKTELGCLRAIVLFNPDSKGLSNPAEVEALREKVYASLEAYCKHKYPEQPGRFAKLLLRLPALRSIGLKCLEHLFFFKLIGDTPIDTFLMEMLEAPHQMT
# Peroxisome proliferator-activated receptor alpha (Homo sapiens), sequence (Q07869 whole entry, looked up, the tested form may be a part): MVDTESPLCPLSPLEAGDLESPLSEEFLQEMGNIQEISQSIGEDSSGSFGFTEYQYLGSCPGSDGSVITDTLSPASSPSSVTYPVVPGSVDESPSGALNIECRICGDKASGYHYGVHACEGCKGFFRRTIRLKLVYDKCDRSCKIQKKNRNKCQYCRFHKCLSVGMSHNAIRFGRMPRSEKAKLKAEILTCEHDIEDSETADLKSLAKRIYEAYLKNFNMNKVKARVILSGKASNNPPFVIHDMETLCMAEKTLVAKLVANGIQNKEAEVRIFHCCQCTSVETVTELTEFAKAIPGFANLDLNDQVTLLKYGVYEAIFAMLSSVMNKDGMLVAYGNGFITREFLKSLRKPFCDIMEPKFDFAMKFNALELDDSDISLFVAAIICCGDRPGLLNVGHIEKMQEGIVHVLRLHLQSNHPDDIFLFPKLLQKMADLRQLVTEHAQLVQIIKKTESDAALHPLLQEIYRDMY
smiles,measurement,setting,value
CC(C)NC(=O)C1CCC(n2c(NC(=O)c3ccc(F)cc3)nc3ccc(CN4CCC(C(C)(C)O)CC4)cc32)CC1 (stereo unspecified),Potency,[1],inactive
same,Potency,[2],inactive
same,Potency,[3],8.48 µM (active)
same,Z-AUC,[3]; [16],-1.17
same,Z-AUC,[3]; measured here: PEO4 Z-AUC,-1.3
CO[C@H]1C[C@@H]2CC[C@@H](C)[C@@](O)(O2)C(=O)C(=O)N2CCCC[C@H]2C(=O)O[C@H]([C@H](C)C[C@@H]2CC[C@@H](OCCO)[C@H](OC)C2)CC(=O)[C@H](C)/C=C(/C)[C@@H](O)[C@@H](OC)C(=O)[C@H](C)C[C@H](C)\C=C/C=C\C=C/1C,Potency,[1],inactive
same,Potency,[2],3.98 µM (active)
CCC(=O)O[C@@H](OP(=O)(CCCCc1ccccc1)CC(=O)N1C[C@H](C2CCCCC2)C[C@H]1C(=O)O)C(C)C (stereo partly specified),"activity, negative = inhibition",[1],2.57% [at 9.52 µM] (inactive)
same,"activity, negative = inhibition",[4]; parasite line A,-6.06% (inactive)
same,"activity, negative = inhibition",[4]; parasite line B,-3.37% (inactive)
CC1(C)S[C@@H]2[C@H](NC(=O)COc3ccccc3)C(=O)N2[C@H]1C(=O)O,max response,[5],-5.75%
same,outcome,[6],inactive
same,max response,[7],-19.5%
same,max response,[8],2.91% (inactive)
same,activation,[9],-1.58% (inactive)
same,max response,[10],-2.73% (inactive)
same,Potency,[11],inactive
same,max response,[12],-8.85% (inactive)
same,max response,[13],-6.9% (inactive)
same,Potency,[14],inactive
same,Potency,[1],inactive
same,"activity, negative = inhibition",[4]; parasite line A,4.88% (inactive)
same,"activity, negative = inhibition",[4]; parasite line B,4.38% (inactive)
same,max response,[15],-0.437% (inactive)
Cc1oc(-c2ccccc2)nc1CCOc1ccc(CC2C(=O)NOC2=O)cc1 (stereo unspecified),Potency,[1],inactive
same,Potency,[2],14.1 µM (active)
O=C(/C=C/c1ccc(Cl)cc1)N1CCC2(CC1)CN(Cc1ccc(Cl)c(Cl)c1)C(=O)O2,Potency,[1],inactive
same,Potency,[2],inactive
same,Z-AUC,[3],1.05 (inactive)
same,Z-AUC,[3]; [16],-0.18
same,Z-AUC,[3]; measured here: PEO4 Z-AUC,0.00813
O=C1[C@@H]2[C@H]3CC[C@H](C3)[C@@H]2C(=O)N1C[C@@H]1CCCC[C@H]1CN1CCN(c2nsc3ccccc23)CC1,Potency,[1],inactive
same,Potency,[2],inactive
O=c1cc(-c2cccc(O)c2)oc2c(O)c(O)ccc12,Potency,[1],inactive
O=C(Nc1ccc(-c2ccnc(Nc3ccc(N4CCOCC4)cc3)n2)cc1)[C@@H]1CCCN1,Potency,[1],inactive
same,Potency,[2],inactive
same,Z-AUC,[3],-0.466 (inactive)
same,Z-AUC,[3]; [16],0.455
same,Z-AUC,[3]; measured here: PEO4 Z-AUC,0.0561
N[C@@H](C(=O)N[C@@H]1C(=O)N2C(C(=O)O)=C(Cl)CC[C@H]12)c1ccccc1,Potency,[1],inactive
same,Potency,[2],inactive
